Data published in PubChem BioAssay (NCI).
The panel holds about 79,000 compounds, 15% with a hit somewhere; the sample as a whole holds those more often. Activity calls are given as the source filed them. Cut-off read from the data, not from the text of the source: active = growth inhibition above about 70%; inactive = the rest.

Key:
[1] = NCI Yeast Anticancer Drug Screen. Data for the rad52 strain (AID 147);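 note: 0% = growth of vehicle-treated control cultures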; conditions: S. cerevisiae rad52 mutant growth inhibition, hits give high values
How it was run: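 Genetically altered yeast (DNA damage repair defect) treated with compound; inhibition calculated relative to vehicle.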

[2] = NCI Yeast Anticancer Drug Screen. Data for the wt1 strain (AID 149);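 note: 0% = growth of vehicle-treated wt1 cultures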; conditions: S. cerevisiae wt1 strain (SPY 50644) growth inhibition, hits give high values
How it was run: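 Measured: growth of wt1 yeast under compound versus vehicle treatment, reported as inhibition.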

[3] = NCI Yeast Anticancer Drug Screen. Data for the rad50EPP+ strain (AID 151);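 note: 0% = growth of vehicle-treated control cultures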; conditions: S. cerevisiae rad50 mutant strain, hits give high values
How it was run: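 Strain rad50EPP+; compound exposure; % growth inhibition vs vehicle.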

[4] = NCI Yeast Anticancer Drug Screen. Data for the mgt1 strain (AID 153); conditions: S. cerevisiae mgt1 mutant growth inhibition, hits give high values
How it was run: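 Read-out: yeast growth inhibition vs vehicle control. Strain mgt1, drawn from a panel altered in DNA damage repair or cell cycle control.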

[5] = NCI Yeast Anticancer Drug Screen. Data for the rad50 strain (AID 155);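 note: 0% = growth of vehicle-only cultures of the same strain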; conditions: S. cerevisiae rad50 strain growth inhibition, hits give high values
How it was run: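 Growth of the mutant yeast was measured after compound exposure and referenced to vehicle-treated cultures.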

[6] = NCI Yeast Anticancer Drug Screen. Data for the mec2-1 strain (AID 157); conditions: S. cerevisiae mec2-1 strain, hits give high values
How it was run: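 Cells of the genetically defined mec2-1 yeast strain are incubated with test compound. Inhibition of growth is calculated against vehicle-treated controls.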

[7] = NCI Yeast Anticancer Drug Screen. Data for the rad14 strain (AID 159);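 note: 0% = growth of vehicle-treated control cultures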; conditions: S. cerevisiae rad14 strain growth inhibition, hits give high values
How it was run: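 Here, inhibition of yeast growth was measured after compound exposure, using a strain with a genetic defect in DNA damage repair and vehicle-treated cultures as the reference.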

[8] = NCI Yeast Anticancer Drug Screen. Data for the sgs1 mgt1 strain (AID 161);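 note: 0% = growth of cultures given vehicle only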; conditions: S. cerevisiae sgs1 mgt1 strain, hits give high values
How it was run: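 Genetically altered yeast, compound exposure, growth inhibition relative to vehicle.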

[9] = NCI Yeast Anticancer Drug Screen. Data for the CLN2oe strain (AID 163);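 note: 0% = growth of vehicle-only control cultures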; conditions: S. cerevisiae CLN2oe strain, hits give high values
How it was run: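 Strain altered in cell-cycle control, incubated with compound; growth compared to solvent-treated controls.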

[10] = NCI Yeast Anticancer Drug Screen. Data for the cln2 rad14 strain (AID 165);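 note: 0% = growth equal to vehicle treated cultures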; conditions: S. cerevisiae cln2 rad14 strain, hits give high values
How it was run: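 The screen exposed genetically defined yeast (cln2 rad14) to test compounds and scored growth inhibition relative to vehicle-treated controls.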

[11] = NCI Yeast Anticancer Drug Screen. Data for the bub3 strain (AID 167); conditions: S. cerevisiae bub3 mutant strain, hits give high values
How it was run: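 Whole-cell yeast assay. The mutant strain was incubated with compounds, and growth inhibition was determined by comparison with vehicle-treated cells.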

[12] = NCI Yeast Anticancer Drug Screen. Data for the wt2 strain (AID 169);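 note: 0% = growth of vehicle-treated yeast cultures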; conditions: S. cerevisiae wt2 strain growth inhibition, hits give high values
How it was run: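 Steps: yeast strain treated with compound; growth recorded; inhibition calculated relative to cultures given vehicle alone.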

[13] = NCI Yeast Anticancer Drug Screen. Data for the mlh1 strain (AID 171);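 note: 0% = growth of vehicle-treated control cultures of the same strain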; conditions: S. cerevisiae mlh1 strain growth inhibition, hits give high values
How it was run: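 Yeast screen: mutant strain plus compound, growth scored against vehicle control wells.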

[14] = NCI Yeast Anticancer Drug Screen. Data for the sgs1 strain (AID 173);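 note: 0% = growth of vehicle-only control cultures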; conditions: S. cerevisiae sgs1 mutant, hits give high values
How it was run: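 Inhibition of yeast growth served as the measure. The mutant strain was treated with each compound, and growth was normalised to cultures receiving vehicle alone.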

[15] = NCI Yeast Anticancer Drug Screen. Data for the mlh1 rad18 strain (AID 175); conditions: S. cerevisiae mlh1 rad18 strain growth inhibition, hits give high values
How it was run: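 Compound-treated yeast growth, normalised to vehicle controls. Strain bears defined DNA repair mutations.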

[16] = NCI Yeast Anticancer Drug Screen. Data for the rad18 strain (AID 177); conditions: S. cerevisiae rad18 mutant growth inhibition, hits give high values
How it was run: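 Inhibition values reflect reduced yeast growth compared with vehicle-treated controls, using a strain engineered with a DNA damage repair defect.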

[17] = at 5.0 µM (retest, dose inferred, filed as 0.5)
[18] = at 50.0 µM (retest, dose inferred, filed as 5.0)

Measured: growth inhibition

CCCCOC(=O)N[C@H]1CCc2cc(OC)c(OC)c(OC)c2-c2ccc(SC)c(=O)cc21
active: [1]; at 100.0 µM 77% | [4]; at 100.0 µM 77% | [5]; at 50.0 µM 82.5% | [5]; at 100.0 µM 81% | [6]; at 100.0 µM 81% | [7]; at 100.0 µM 84% | [8]; at 50.0 µM 82.5% | [9]; at 100.0 µM 79% | [11]; at 50.0 µM 77.8% | [11]; at 100.0 µM 81% | [12]; at 100.0 µM 86% | [13]; at 100.0 µM 90% | [14]; at 100.0 µM 89% | [15]; at 50.0 µM 92.9% | [16]; at 100.0 µM 80%
inactive: [1]; at 1.2 µM -2% | [1]; at 3.7 µM 1% | [1]; at 11.0 µM 6% | [1]; at 33.0 µM 36% | [2]; at 1.2 µM -2% | [2]; at 3.7 µM -3% | [2]; at 11.0 µM -4% | [2]; at 33.0 µM 3% | [2]; at 100.0 µM 55% | [3]; at 1.2 µM 1% | [3]; at 3.7 µM -1% | [3]; at 11.0 µM -4% | [3]; at 33.0 µM -6% | [3]; at 100.0 µM -11% | [4]; at 1.2 µM -5% | [4]; at 3.7 µM -3% | [4]; at 11.0 µM -1% | [4]; at 33.0 µM 49% | [5]; at 1.2 µM 1% | [5]; at 3.7 µM 6% | [5]; [17] -15% | [5]; at 11.0 µM 14% | [5]; at 33.0 µM 51% | [5]; [18] 52% | [6]; at 1.2 µM -6% | [6]; at 3.7 µM -3% | [6]; [17] -19% | [6]; at 11.0 µM -2% | [6]; at 33.0 µM 15% | [6]; [18] 48% | [6]; at 50.0 µM 53% | [7]; at 1.2 µM -1% | [7]; at 3.7 µM 2% | [7]; at 11.0 µM 7% | [7]; at 33.0 µM 49% | [8]; [17] 3% | [8]; [18] -13% | [9]; at 1.2 µM -2% | [9]; at 3.7 µM -5% | [9]; at 11.0 µM -1% | [9]; at 33.0 µM 30% | [10]; [17] -17% | [10]; [18] 60% | [10]; at 50.0 µM 58.3% | [11]; at 1.2 µM -9% | [11]; at 3.7 µM -8% | [11]; [17] 0% | [11]; at 11.0 µM -5% | [11]; at 33.0 µM 2% | [11]; [18] 55% | [12]; at 1.2 µM -2% | [12]; at 3.7 µM -3% | [12]; at 11.0 µM -1% | [12]; at 33.0 µM 29% | [13]; at 1.2 µM -4% | [13]; at 3.7 µM -3% | [13]; at 11.0 µM 2% | [13]; at 33.0 µM 27% | [14]; at 1.2 µM -3% | [14]; at 3.7 µM -5% | [14]; at 11.0 µM 2% | [14]; at 33.0 µM 38% | [15]; [17] -12% | [15]; [18] 47% | [16]; at 1.2 µM -1% | [16]; at 3.7 µM 0% | [16]; at 11.0 µM 7% | [16]; at 33.0 µM 26%

O=C(NCCCCCCCN1CCCCCCC1)C(C1CCCCC1)C1CCCCC1
active: [1]; at 11.0 µM 89% | [1]; at 33.0 µM 98% | [1]; at 100.0 µM 99% | [2]; at 33.0 µM 97% | [2]; at 100.0 µM 98% | [4]; at 3.7 µM 83% | [4]; at 11.0 µM 97% | [4]; at 33.0 µM 98% | [4]; at 100.0 µM 99% | [5]; at 11.0 µM 81% | [5]; at 33.0 µM 98% | [5]; [18] 99% | [5]; at 50.0 µM 99.3% | [5]; at 100.0 µM 98% | [6]; at 11.0 µM 85% | [6]; at 33.0 µM 98% | [6]; [18] 97% | [6]; at 50.0 µM 94.2% | [6]; at 100.0 µM 99% | [7]; at 1.2 µM 72% | [7]; at 3.7 µM 75% | [7]; at 11.0 µM 97% | [7]; at 33.0 µM 99% | [7]; at 100.0 µM 99% | [8]; [18] 98% | [8]; at 50.0 µM 99% | [9]; at 11.0 µM 92% | [9]; at 33.0 µM 97% | [9]; at 100.0 µM 98% | [10]; [18] 98% | [10]; at 50.0 µM 96.5% | [11]; at 11.0 µM 95% | [11]; at 33.0 µM 97% | [11]; [18] 99% | [11]; at 50.0 µM 99% | [11]; at 100.0 µM 98% | [12]; at 11.0 µM 95% | [12]; at 33.0 µM 98% | [12]; at 100.0 µM 99% | [13]; at 11.0 µM 95% | [13]; at 33.0 µM 98% | [13]; at 100.0 µM 99% | [14]; at 11.0 µM 95% | [14]; at 33.0 µM 98% | [14]; at 100.0 µM 99% | [15]; [18] 98% | [15]; at 50.0 µM 99.2% | [16]; at 11.0 µM 92% | [16]; at 33.0 µM 97% | [16]; at 100.0 µM 98%
inactive: [1]; at 1.2 µM 40% | [1]; at 3.7 µM 52% | [2]; at 1.2 µM 18% | [2]; at 3.7 µM 26% | [2]; at 11.0 µM 61% | [3]; at 1.2 µM 0% | [3]; at 3.7 µM -1% | [3]; at 11.0 µM 4% | [3]; at 33.0 µM 16% | [3]; at 100.0 µM 41% | [4]; at 1.2 µM 64% | [5]; at 1.2 µM 41% | [5]; at 3.7 µM 45% | [5]; [17] 35% | [6]; at 1.2 µM 43% | [6]; at 3.7 µM 39% | [6]; [17] 29% | [8]; [17] 36% | [9]; at 1.2 µM 53% | [9]; at 3.7 µM 65% | [10]; [17] 62% | [11]; at 1.2 µM 65% | [11]; at 3.7 µM 66% | [11]; [17] 27% | [12]; at 1.2 µM 37% | [12]; at 3.7 µM 56% | [13]; at 1.2 µM 44% | [13]; at 3.7 µM 48% | [14]; at 1.2 µM 59% | [14]; at 3.7 µM 67% | [15]; [17] 17% | [16]; at 1.2 µM 51% | [16]; at 3.7 µM 64%
